# From PubChem BioAssay
# “And” between values parts separate entries of the source, which are not always exact repeats. Equal entries are not always repeated. A structure can be active in one record and inactive in another. The source made the active and inactive calls.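 How the source made its calls, unless noted: active means inhibition at or above 50% relative to wild type and mutant plate controls; inactive means inhibition below 50%.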
# What was measured:
# [1] = inhibitors of TNFa-induced NFkB p65 translocation, primary screen, imaging, HUVEC, MLSMR starter and 10KST1 sets (AID 438;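 active means inhibition above 20% together with a positive visual image hit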;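 further: compound added about 3h40 before a 20 min TNFalpha stimulation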;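 on inhibition: signal is the nuclear over cytoplasmic p65 intensity ratio per well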); conditions: HUVEC TNFa-induced p65 nuclear translocation; cell count: measured here: nuclei count (cytotoxicity indicator), at 2.08 µM; inhibition: at 2 µM, stronger effect = higher value, 0% TNFa-plus-vehicle, 100% no-TNFa wells
# [2] = inhibitors of mutant huntingtin aggregation, primary screen, imaging, exon1htt(103Q)mCFP cells, high-content imaging (AID 483;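 active means visual image review flags a hit and inhibition of aggregation exceeds 20%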;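 further: compound exposure lasted 3 days before fixation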;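 on nuclei count: percent of the per-plate median nuclei count of sample wells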); conditions: exon1htt(103Q)mCFP cell line, aggregate imaging, at 2 µM; inhibition of aggregation: stronger effect = higher value; nuclei count: measured here: cell count, toxicity
# [3] = inhibitors of E-selectin induction by TNFa, primary screen, imaging, HUVEC, immunofluorescence, MLSMR starter and 10KST1 sets (AID 487;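 active means visually confirmed hit in the image check and inhibition above 20%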;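 on inhibition: signal is fraction of cell area covered by stained E-selectin grains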;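 on nuclei count: 100% = median nuclei count of all wells on the same plate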); conditions: HUVEC TNFalpha-induced E-selectin immunofluorescence imaging, at 2 µM; inhibition: stronger effect = higher value; nuclei count: measured here: cell number, toxicity
# [4] = DUSP6 inhibitors restoring Erk phosphorylation by chemical complementation, primary imaging in DUSP6-transfected HeLa (AID 609;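 active means compounds giving at least 50% inhibition in the cell-based MKP-3 phosphatase rescue imaging test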;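 on inhibition: phospho-Erk level distribution per well compared with pooled transfected vehicle control wells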); conditions: HeLa MKP-3 transfected, phospho-Erk imaging KS statistic, at 10 µM, cells stimulated with TPA for 15 min
# [5] = molecular target: Dual specificity protein phosphatase 6 (Homo sapiens) (UniProt Q16828); test: as above; conditions: HeLa MKP-3 transfected, phospho-Erk imaging KS statistic; at 10 µM; stronger effect = higher value; cells stimulated with TPA for 15 min
# [6] = molecular target: Voltage-gated potassium channel subunit beta-2 (Rattus norvegicus) (UniProt P62483); test: KvBeta enzyme negative modulators, primary screen, biochemical, NADPH fluorescence (AID 622;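 active means fluorescence slope higher than the sample average by over 3 SD, cut at about -0.22 in these data, passing the limit was not always enough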;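 further: slope of raw intensity against log time taken from 70 to 1610 s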); conditions: recombinant KvBeta, 4-cyanobenzaldehyde reduction, at 10 µM, stronger effect = higher value
# [7] = molecular target: Voltage-gated potassium channel subunit beta-2 (Rattus norvegicus) (UniProt P62483); test: KvBeta positive modulators, primary screen, biochemical, NADPH fluorescence (AID 623;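 active means NADPH fluorescence slope more negative than the mean of all samples by about 3 SD, 99.7% confidence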;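 further: fluorescence intensity change per second fitted from 20 to 320 s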); conditions: Recombinant KvBeta, NADPH fluorescence decrease slope, 10 min; at 10 µM; stronger effect = lower value
# [8] = molecular target: Alpha-2C adrenergic receptor (Homo sapiens) (UniProt P18825); test: modulators of alpha2C/GIRK thallium flux, primary screen, cell-based, HEK293 alpha2C/GIRK1/2 (AID 624;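 active means fluorescence slope after compound addition differing from the mean of all screened samples at 99.7% confidence, in either direction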;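 further: slope of fluorescence ratio to pre-addition baseline per second over 15 to 24 s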); conditions: thallium flux BTC fluorescence, at 10 µM, actives lie on both sides
# [9] = inhibitors of larval lipid processing in zebrafish, primary screen, whole organism, PED6 fluorescence, gall bladder and intestine (AID 686;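 active means a full or partial loss of lipid-probe fluorescence in the fish gall bladder, intestine or both, judged by eye; inactive means no fluorescence loss, or compound toxic to the fish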;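 further: larvae 5 to 7 days old with five fish per well; signal comes from phospholipase A2 cleavage of quenched PED6 carried via bile; overnight exposure to compound and PED6 before scoring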); conditions: Zebrafish larvae PED6 lipid processing, fluorescence scoring; screened at 20 µM (by protocol)
# [10] = inhibitors of Chlamydomonas gravitaxis, primary screen, whole organism, Chlamydomonas reinhardtii, WT vs cilia-less mutant, absorbance, 96-well (AID 463189); conditions: OD600 absorbance, 2 days, at 10 µM, stronger effect = higher value;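 further: 0% = wild type cc124 cells in DMSO and 100% = ciliumless bld1 mutant cells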
# [11] = inhibitors of Sendai virus-induced IRF3 signaling, primary screen, TLR/RLR signaling modifier project, cell-based, Sendai virus stimulus, luciferase, 10K MLSCN set (AID 602276;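 active means inhibition at or above 50% at 10 µM; inactive means inhibition below 50%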;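 further: firefly luciferase from ISG56 promoter only with Renilla not read in this screen; 0% = Sendai virus plus DMSO and 100% = medium plus DMSO without virus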); conditions: HEK293 RL24 IRF3 luciferase reporter, at 10 µM, stronger effect = higher value
# [12] = inhibitors of poly I:C-induced TLR3 signaling, primary screen, cell-based, poly I:C stimulus, luciferase, 10K MLSCN set (AID 602277;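 active means inhibition of the reporter signal at or above 50%; inactive means inhibition below 50%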); conditions: HEK293-TLR3 RL24 IRF3 luciferase reporter, at 10 µM, stronger effect = higher value
# [13] = molecular target: Muscarinic acetylcholine receptor M4 (Homo sapiens) (UniProt P08173); test: compounds altering M4/GIRK thallium flux, either direction, primary screen, M4 allosteric agonist project, cell-based, HEK293 M4/GIRK, BTC-AM (AID 625;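 active means fluorescence slope after compound addition differing from the mean of all tested samples at 99.7% confidence, mostly higher but some lower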;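 further: thallium influx through GIRK channels coupled to M4 in HEK293 cells with BTC-AM dye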); conditions: at 10 µM, actives lie on both sides
# [14] = measured here: cell density z-score
# [15] = measured here: nuclear c-Myc green intensity z-score
# [16] = measured here: nuclear pErk red intensity z-score, stronger effect = higher value
# Voltage-gated potassium channel subunit beta-2 (Rattus norvegicus), sequence (P62483 whole entry, looked up): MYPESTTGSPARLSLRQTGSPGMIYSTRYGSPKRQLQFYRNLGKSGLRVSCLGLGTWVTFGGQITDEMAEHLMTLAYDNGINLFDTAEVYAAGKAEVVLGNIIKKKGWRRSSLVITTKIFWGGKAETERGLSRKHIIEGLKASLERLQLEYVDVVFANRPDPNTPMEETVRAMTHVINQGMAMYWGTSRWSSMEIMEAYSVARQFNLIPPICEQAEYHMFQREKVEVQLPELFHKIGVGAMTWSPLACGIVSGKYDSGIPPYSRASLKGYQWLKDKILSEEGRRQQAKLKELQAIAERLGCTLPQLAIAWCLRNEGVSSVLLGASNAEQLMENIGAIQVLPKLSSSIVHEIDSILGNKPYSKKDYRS
# Alpha-2C adrenergic receptor (Homo sapiens), sequence (P18825 whole entry, looked up): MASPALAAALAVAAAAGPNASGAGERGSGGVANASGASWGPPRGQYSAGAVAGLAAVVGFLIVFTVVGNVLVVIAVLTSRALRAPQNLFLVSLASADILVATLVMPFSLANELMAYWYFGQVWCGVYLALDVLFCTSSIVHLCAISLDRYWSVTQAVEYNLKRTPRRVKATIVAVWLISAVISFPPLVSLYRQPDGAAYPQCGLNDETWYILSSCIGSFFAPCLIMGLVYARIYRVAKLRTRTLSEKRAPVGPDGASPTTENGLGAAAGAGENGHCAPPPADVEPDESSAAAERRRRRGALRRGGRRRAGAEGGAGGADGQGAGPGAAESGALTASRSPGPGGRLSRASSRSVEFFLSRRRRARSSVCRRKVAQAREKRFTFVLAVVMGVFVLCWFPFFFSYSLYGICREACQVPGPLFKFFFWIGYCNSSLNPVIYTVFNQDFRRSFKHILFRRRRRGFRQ
# Dual specificity protein phosphatase 6 (Homo sapiens), sequence (Q16828 whole entry, looked up): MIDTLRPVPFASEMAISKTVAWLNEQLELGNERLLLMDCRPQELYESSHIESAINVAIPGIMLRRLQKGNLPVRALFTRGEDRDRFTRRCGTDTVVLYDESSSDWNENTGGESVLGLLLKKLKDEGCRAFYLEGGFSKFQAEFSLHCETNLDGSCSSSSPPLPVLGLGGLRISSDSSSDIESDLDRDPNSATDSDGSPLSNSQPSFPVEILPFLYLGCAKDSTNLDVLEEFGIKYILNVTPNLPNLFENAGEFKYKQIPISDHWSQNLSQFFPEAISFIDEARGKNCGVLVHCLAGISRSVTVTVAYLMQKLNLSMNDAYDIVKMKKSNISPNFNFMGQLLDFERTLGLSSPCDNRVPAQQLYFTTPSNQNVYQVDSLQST
# Muscarinic acetylcholine receptor M4 (Homo sapiens), sequence (P08173 whole entry, looked up): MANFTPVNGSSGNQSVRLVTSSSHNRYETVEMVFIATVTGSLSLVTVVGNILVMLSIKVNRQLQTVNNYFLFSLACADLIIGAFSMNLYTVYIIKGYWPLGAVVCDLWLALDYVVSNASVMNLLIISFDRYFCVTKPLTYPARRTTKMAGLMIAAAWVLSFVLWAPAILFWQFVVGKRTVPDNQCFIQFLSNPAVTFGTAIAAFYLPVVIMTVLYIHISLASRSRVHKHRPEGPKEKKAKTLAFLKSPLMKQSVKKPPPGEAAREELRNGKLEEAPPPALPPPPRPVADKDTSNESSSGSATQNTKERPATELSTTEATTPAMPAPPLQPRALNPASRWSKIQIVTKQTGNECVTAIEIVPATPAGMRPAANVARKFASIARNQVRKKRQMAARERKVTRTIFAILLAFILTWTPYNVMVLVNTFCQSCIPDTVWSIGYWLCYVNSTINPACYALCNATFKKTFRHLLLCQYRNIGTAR
Structure (SMILES),cell count [1],inhibition [1],inhibition of aggregation [2],nuclei count [2] [%],inhibition [3],nuclei count [3] [%],"z-score [4, 14]","z-score [4, 15]","z-score [4, 16]",inhibition [5],fluorescence slope [6],NADPH fluorescence slope [7],slope [8],outcome [9],inhibition [10],inhibition [11],inhibition [12],fluorescence slope [13]
Nc1cccc(C(=O)O)c1,563,3.8% (inactive),28.2% (inactive),59,-31.1% (inactive),97.4,1.14,0.242,-0.0201,12.4% (inactive),-0.462 (inactive),-4.9e-05 (inactive),0.00577 (inactive),inactive,-1.48% (inactive),9.57% (inactive),34.4% (inactive),
CCCCCC(=O)O[C@]1(C(C)=O)CC[C@H]2[C@@H]3CCC4=CC(=O)CC[C@]4(C)[C@H]3CC[C@@]21C,601,-6.9% (inactive),2.3% (inactive),104,-58.2% (inactive),122,-1.27,-0.399,1.24,13.3% (inactive),-0.444 (inactive),-6.6e-05 (inactive),0.00545 (inactive),inactive,3.11% (inactive),0.124% (inactive),48% (inactive),
CCCOc1ccc(N2C(=O)C3ON(c4ccccc4)C(c4ccc(O)c(OC)c4)C3C2=O)cc1 (stereo not drawn),413,-5.2% (inactive),2.2% (inactive),110,-53.3% (inactive),124,0.885,-0.229,-0.338,7.42% (inactive),-0.41 (inactive),-0.0001 (inactive),0.00809 (inactive),inactive,-8.77% (inactive),16.5% (inactive),16.8% (inactive),
CN1CCCN=C1COC(=O)C(O)(c1ccccc1)C1CCCCC1 (stereo not drawn),703,-0.1% (inactive),15.9% (inactive),107,-113% (inactive),127,-0.149,-0.804,0.222,3.45% (inactive),-0.497 (inactive),-1.3e-05 (inactive),0.00478 (inactive),inactive,-8.88% (inactive),19.2% (inactive),50.5% (active),
CC(NC(=O)Nc1nccs1)(C(F)(F)F)C(F)(F)F,649,-2.2% (inactive),0.8% (inactive),108,-11.3% (inactive),107,-0.519,-0.302,-0.913,-0.233% (inactive),-0.47 (inactive),-3.5e-05 (inactive),0.00627 (inactive),inactive,-9.58% (inactive),1.15% (inactive),56.3% (active),0.00776 (inactive)
CN(C(=O)C(Cl)Cl)c1ccc(OC(=O)c2ccco2)cc1,579,-1.8% (inactive),-17.3% (inactive),101,-123% (inactive),112,0.253,-0.205,-0.332,15.3% (inactive),-0.508 (inactive),-6.7e-05 (inactive),0.00492 (inactive),inactive,-2.16% (inactive),21.3% (inactive),44.8% (inactive),
Cc1nc2sccn2c(=O)c1CCN1CCC(=C(c2ccc(F)cc2)c2ccc(F)cc2)CC1,597,-5.2% (inactive),4% (inactive),104,-80.7% (inactive),112,0.864,0.124,-0.385,27.9% (inactive),-0.459 (inactive),-4.2e-05 (inactive),0.0045 (inactive),inactive; toxic,29.2% (inactive) and 168% (active),12% (inactive),-6.25% (inactive),
O=C(O)CCCc1ccccc1,647,0.8% (inactive),-15.5% (inactive),106,-27.5% (inactive),112,0.592,-1.18,-0.707,8% (inactive),-0.549 (inactive),-3.8e-05 (inactive),0.0053 (inactive),inactive,-5.1% (inactive),-1.93% (inactive),7.07% (inactive),
CC(NC(=O)NCCCC(=O)O)(C(F)(F)F)C(F)(F)F,582,-3.7% (inactive),8.7% (inactive),98.1,-76% (inactive),122,-0.792,-0.179,1.85,-2.09% (inactive),-0.428 (inactive),-1.9e-05 (inactive),0.00567 (inactive),inactive,11.9% (inactive),18.9% (inactive),21.7% (inactive),0.00478 (inactive)
CC(NCCC(c1ccccc1)c1ccccc1)c1ccccc1 (stereo not drawn),619,-0.2% (inactive),22.8% (inactive),104,-24.4% (inactive),113,1.32,-0.571,-1.03,13.3% (inactive),-0.492 (inactive),-8.5e-06 (inactive),0.00284 (inactive),inactive,59.1% (active),28.7% (inactive),22.8% (inactive),
Cc1ccc2nc(C(F)(F)F)c(C#N)c(N)c2c1,451,-9.7% (inactive),11% (inactive),77.3,-14.1% (inactive),90.7,-0.557,-0.479,-0.0348,1.75% (inactive),-0.49 (inactive),-2e-05 (inactive),0.00524 (inactive),inactive,-8.78% (inactive),20% (inactive),-10.8% (inactive),
COc1ccc(Cn2c(N)c(C#N)c3nc4ccccc4nc32)cc1OC,497,2.3% (inactive),12.4% (inactive),100,-66.5% (inactive),123,0.51,-0.363,-0.944,27.8% (inactive),-0.285 (inactive),-1.3e-05 (inactive),0.00453 (inactive),inactive,2.2% (inactive),15.4% (inactive),14.9% (inactive),0.00496 (inactive)
CCOC(=O)CSc1nc(N)c2c3c(sc2n1)CCCC3,682,-4.4% (inactive),-8.1% (inactive),97.3,5.9% (inactive),146,-0.0379,1.11,-0.851,-3.95% (inactive),-0.363 (inactive),-5.9e-05 (inactive),0.0064 (inactive),inactive,-8.25% (inactive),12.5% (inactive),4.94% (inactive),
CN(C)c1ccc(O)c2c1CC1CC3[C@@H](N(C)C)C(=O)C(C(N)=O)=C(O)[C@]3(O)C(=O)C1=C2O (stereo partly drawn),516,-12.2% (inactive),71.3% (active),103,-55.7% (inactive),131,0.362,0.874,0.268,1.48% (inactive),-0.51 (inactive),-5e-06 (inactive),0.00461 (inactive),inactive,82.6% (active),17.8% (inactive),26.1% (inactive),
CN1CCCN(C(c2ccccc2)c2ccc(Cl)cc2)CC1 (stereo not drawn),564,5.7% (inactive),-11.5% (inactive),103,-6.3% (inactive),120,0.561,-0.226,0.2,-5.24% (inactive),-0.519 (inactive),-1.7e-06 (inactive),0.00369 (inactive),inactive,43% (inactive),-26.9% (inactive),68.6% (active),
C[C@@H]1C[C@H]2[C@@H]3CCC4=CC(=O)C=C[C@]4(C)[C@@]3(F)[C@@H](O)C[C@]2(C)[C@H]1C(=O)CO,647,-8.8% (inactive),0% (inactive),59.5,-68% (inactive),134,1.14,0.339,-1.14,31.1% (inactive),-0.536 (inactive),-9.8e-05 (inactive),0.00544 (inactive),inactive,4.88% (inactive),-17.5% (inactive),-9.26% (inactive),
C[C@]12C=CC(=O)C=C1CC[C@@H]1[C@@H]2[C@@H](O)C[C@@]2(C)[C@H]1CC[C@]2(O)C(=O)COC(=O)CCC(=O)O,671,-6.3% (inactive),6.5% (inactive),85.8,-27.3% (inactive),120,1.3,0.17,-0.0671,19.2% (inactive),-0.471 (inactive),-8e-05 (inactive),0.00574 (inactive),inactive,15.8% (inactive),6.58% (inactive),46.6% (inactive),
Cn1c(=O)n(CCC(=O)O)c2ccccc21,429,-3.4% (inactive),7.9% (inactive),96.9,-65.4% (inactive),159,-0.862,-1.01,0.787,-9.7% (inactive),-0.405 (inactive),-5.3e-05 (inactive),0.00491 (inactive),inactive,1.78% (inactive),16.2% (inactive),22.9% (inactive),
COc1ccc(OC)c(C2=Nn3c(nnc3C3CCCCC3)SC2)c1,580,-3.9% (inactive),18.9% (inactive),77.4,-38.3% (inactive),118,-0.0238,2.3,-0.394,2.92% (inactive),-0.431 (inactive),-0.000148 (inactive),0.00512 (inactive),inactive,25.7% (inactive),5.58% (inactive),19.6% (inactive),
Cc1c(OCC(F)(F)F)ccnc1CS(=O)c1nc2ccccc2[nH]1 (stereo not drawn),654,0.3% (inactive),8.2% (inactive),77.3,-74.2% (inactive),98.2,1.3,-0.826,-0.353,14.6% (inactive),-0.466 (inactive),-3.7e-05 (inactive),0.00411 (inactive),inactive,-14.9% (inactive) and -4.97% (inactive),-45.4% (inactive),-64.9% (inactive),
